# Reference: PubChem BioAssay AID602438 (Sanford-Burnham Center for Chemical Genomics, 2012)
# In all, about 360,000 compounds went through this assay and about 3,100 (0.86%) were called active. The list comes from a sample in which actives are over-represented; it also holds similar structures and randomly drawn compounds. A number with no mark means an inactive call.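 The calls were made as follows: active = inhibition or corrected inhibition above about 18%, plus a signal ratio from 0.5 to 1.5 (limit read from the data, passing the limit was not always enough); inactive = the rest.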
# Molecular target: Neuropilin-1 (Homo sapiens) (UniProt O14786)
# Assay: modulators of CendR peptide binding to NRP-1, primary screen, biochemical, fluorescence polarization, uHTS (AID 602438)
# Conditions: FAM-RPARPAR peptide binding to NRP-1, fluorescence polarization; at 25 µM; stronger effect = higher value
# Sequence of Neuropilin-1 (Homo sapiens) (O14786 whole entry, looked up): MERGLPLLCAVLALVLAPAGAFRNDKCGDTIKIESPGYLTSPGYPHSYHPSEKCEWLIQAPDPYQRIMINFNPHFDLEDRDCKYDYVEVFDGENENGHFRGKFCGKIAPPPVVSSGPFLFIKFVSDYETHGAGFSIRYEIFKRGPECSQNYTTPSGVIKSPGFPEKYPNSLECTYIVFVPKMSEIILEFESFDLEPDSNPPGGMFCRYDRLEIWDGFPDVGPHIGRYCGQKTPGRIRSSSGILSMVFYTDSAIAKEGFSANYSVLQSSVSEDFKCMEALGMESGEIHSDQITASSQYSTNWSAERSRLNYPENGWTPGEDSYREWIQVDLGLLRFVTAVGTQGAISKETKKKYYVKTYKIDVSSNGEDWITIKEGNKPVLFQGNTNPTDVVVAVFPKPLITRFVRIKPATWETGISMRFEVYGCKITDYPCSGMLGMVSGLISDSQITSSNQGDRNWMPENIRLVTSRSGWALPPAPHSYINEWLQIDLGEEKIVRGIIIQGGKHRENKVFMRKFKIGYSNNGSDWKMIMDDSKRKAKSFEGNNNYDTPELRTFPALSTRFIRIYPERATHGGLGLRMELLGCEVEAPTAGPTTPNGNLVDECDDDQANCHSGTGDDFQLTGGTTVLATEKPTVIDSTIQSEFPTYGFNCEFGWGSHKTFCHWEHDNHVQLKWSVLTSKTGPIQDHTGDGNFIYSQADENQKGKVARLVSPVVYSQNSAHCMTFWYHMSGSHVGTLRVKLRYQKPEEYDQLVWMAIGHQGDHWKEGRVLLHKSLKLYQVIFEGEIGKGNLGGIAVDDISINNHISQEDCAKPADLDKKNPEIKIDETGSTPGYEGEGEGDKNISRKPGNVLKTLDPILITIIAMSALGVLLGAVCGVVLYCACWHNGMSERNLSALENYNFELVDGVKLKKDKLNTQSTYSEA
row,SMILES,inhibition
1,O=C(CSc1nnc(-c2cccs2)n1Cc1ccco1)c1ccc2c(c1)OCO2,37.5% (active)
2,Cc1csc(=O)n1CCC(=O)OCC(=O)NNC(=O)c1ccc(Br)cc1,-1.9%
3,N#CCCN(CCC#N)c1nnc(-c2ccccc2)s1,0.8%
4,COc1ccccc1NC(=O)CCCc1c[nH]c2ccccc12,65.3% (active)
5,COc1ccc(Cl)cc1S(=O)(=O)N1CCN(CC(=O)C(C)(C)C)CC1,21.7% (active)
6,O=C(CSc1nnc(-c2cccnc2)n1Cc1ccco1)c1ccc(Cl)c(Cl)c1,-25.2%
7,CCN(CC)N=Nc1cccc(NC(C)=O)c1,1.7%
8,CCCCCCNC(=O)O[C@]12C[C@@H](C(=O)OC)[C@@H](C(=O)OC)C[C@@]1(O)CN(S(=O)(=O)c1ccc(C)cc1)C2,-8.7%
9,O=C(O)C1CCCN(CCC=C(c2ccccc2)c2ccccc2)C1 (stereo not drawn),1.9%
10,Cc1cc(C)cc(N(CCC#N)C(=O)CN2C(=O)NC3(CCCC3)C2=O)c1,-5.9%
11,CC1C(=O)N(Cc2ccccc2)c2ccccc2N1C(=O)c1ccccc1 (stereo not drawn),1.5%
12,CC(Oc1cc2oc(=O)c3c(c2cc1Cl)CCCC3)C(=O)NCc1ccncc1 (stereo not drawn),-1.5%
13,CC1CCN(S(=O)(=O)c2ccc(S(=O)(=O)NCc3ccco3)cc2)CC1,8.7%
14,Nn1c(SCC(=O)NC(=O)NC2CCCC2)nnc1-c1ccccc1F,-0.3%
15,O=C(Nc1c2c(nn1-c1ccc(F)cc1)CS(=O)C2)C12CC3CC(CC(C3)C1)C2 (stereo not drawn),5.1%
16,COCCCNC(=O)c1c(F)c(F)c(F)c(F)c1F,8.4%
17,CCOc1cc(CNCCN(C)C)c(Cl)cc1OCC(=O)NCCc1ccccc1,-1.5%
18,O=C1C=C(NCCNc2c(F)c(F)c(CO)c(F)c2F)CCC1,-0.5%
19,CC(C)(C)c1cc(=O)n2c(nc3ccccc32)[nH]1,3.4%
20,NNC(=O)C1CCCn2c1nc1sc3c(c1c2=O)CCCC3 (stereo not drawn),1.2%
21,COc1ccc(NS(=O)(=O)c2ccc(C)c(C(=O)NCC(c3cccs3)N3CCOCC3)c2)cc1 (stereo not drawn),6.2%
22,O=S(=O)(c1ccc(Cl)cc1)c1nc(-c2ccccc2F)oc1NCCN1CCOCC1,5.8%
23,O=C1CC2(CCCCC2)Oc2ccc(OCC(=O)N3CCOCC3)cc21,0.6%
24,C/C(N)=C(\C#N)C(=O)NCCc1ccccn1,-1.8%

row,SMILES,inhibition
1,CCOC(=O)c1csc(CCNC(=O)c2oc3c(Cl)cc(C)cc3c2C)n1,24.9% (active)
2,Cn1c(N)c(C(=O)COC(=O)/C=C/c2cccc(C(F)(F)F)c2)c(=O)n(C)c1=O,4.9%
3,O=C1NC[C@@H](c2ccccc2)OC(=O)[C@H](Cc2ccc(F)cc2)CC/C=C/C[C@H]1CC(=O)N(CCO)Cc1ccccc1,23.4% (active)
4,CCOC(=O)CN1CC23C=CC(O2)C(C(=O)Nc2ccc(F)cc2)C3C1=O (stereo not drawn),-3.4%
5,CC1CCN(C(=O)/C(=C\c2ccccc2F)NC(=O)c2ccccc2)CC1,9.8%
6,COc1ccc(S(=O)(=O)/N=C2\C=C(NS(=O)(=O)c3ccccc3)C(=O)c3ccccc32)cc1,41.6% (active)
7,CC(C)(C)OC(=O)C[C@@H]1C/C=C\C[C@@H](CC(=O)N(CCO)Cc2ccccc2)C(=O)N[C@H](Cc2ccccc2)COC1=O,-9.4%
8,CCOC(=O)c1ccn(S(=O)(=O)c2ccc(C)cc2)c1-c1ccccc1,-9.6%
9,CCOC(=O)C1=C(N)N2C(=O)C(C)SC2=C(C(=O)OCC)C1c1cc(OC)c(OC)c(OC)c1 (stereo not drawn),6.5%
10,CC1Cc2ccccc2N1CC(=O)Nc1ccc(S(N)(=O)=O)cc1 (stereo not drawn),3.7%
11,CCOC(=O)Cc1ncccc1C(=O)Nc1ccc(OC(F)(F)F)cc1,29.7% (active)
12,COc1nc(OC)nc(N(C)CCO)n1,14.8%
13,CC1CC(C)(C)n2c(O)c(N=NC(N)=S)c3cccc1c32 (stereo not drawn),6.2%
14,CCCc1ccc(S(=O)(=O)N2CCN(C(=O)c3cc(C)on3)CC2)cc1,1.7%
15,O=[N+]([O-])c1cc2ccccc2nc1-c1ccccc1,20.7% (active)
16,COc1ccc(Nc2nc(-c3cccnc3)nc3ccccc23)cn1,55.4% (active)
17,Cc1nonc1NC(=O)c1oc2ccccc2c1C,7.8%
18,CC(NCc1nc2ccccc2n1C)C12CC3CC(CC(C3)C1)C2 (stereo not drawn),-3.5%
19,COc1ccc(C2CC(c3cccs3)=NN2C(=O)CSc2nncs2)cc1OC (stereo not drawn),28.8% (active)
20,CC(=O)N1c2ccc(S(=O)(=O)N3CCC(C(=O)NC4CCCC(C)C4C)CC3)cc2CC1C (stereo not drawn),1.3%
21,CN=C(c1ccccc1)c1c(C)cccc1C,1.9%
22,Cc1nc(-c2ccc(F)cc2)c(CC(=O)N(C)CC(=O)Nc2c(C)cccc2C)s1,-11.9%
23,CC(C)(C)C(=O)c1cnc(Nc2ccccc2)s1,37.4% (active)
24,CCOc1cc(/C=N/NC(=O)c2ccncc2)cc(Br)c1O,2.3%
